Sfp inh = Sfp phosphopantetheinyl transferase inhibition. Potency, µM, without a hit: largest response in the series, negative = inhibition, most hits filed as inhibitors. Biochemical Sfp PPTase activity, qHTS. Q9F4F7. AID 1490. actives 3.5% (n = 310,000);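 further: the enzyme is Sfp with the accession as filed and its product quenches rhodamine fluorescence; 0% = enzyme reaction without inhibitor and -100% = no enzyme wells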
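Fluorescence-quenching assay with 15 nM Sfp, 5 uM rhodamine-CoA and 12.5 uM BHQ-2-labelled ybbR peptide in pH 7.6 Hepes/MgCl2 buffer. Enzyme was pre-incubated with compound for 15 min at room temperature. Rate was taken from the 30-min fluorescence change (525/598 nm).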
Epigenetic reg = regulators of epigenetic silencing causing reporter derepression in mouse cells. murine LDR cells, GFP reporter derepression, 30 h. actives 0.2% (n = 280,000). Potency, µM (top dose mostly 53.9 µM), for inactives: at the highest dose GFP activation, actives largely listed as activators; further: % of control where 0% means no effect; nearly all actives have a fitted effect of over 60% in size
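Derepression of a silenced CMV-GFP reporter in murine LDR cells is scored by enumerating GFP-positive cells with a laser-scanning microplate cytometer after 30 hours of treatment at 37 C.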
KDM4E inh = inhibitors of human JMJD2E histone demethylase | B2RXH2 | actives 1.6% (n = 230,000) | Potency, µM (titrated, usually from 57.1 µM), without a hit: top-dose activity change, negative = inhibition, usual class: inhibitors | JMJD2E catalytic domain, FDH-coupled NADH fluorescence (FDH is formaldehyde dehydrogenase);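 further: 0% = wells with enzyme and -100% = buffer wells without enzyme; nearly all actives have a fitted effect of over 50% in size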
Target sequence (B2RXH2 1-337 limits assumed): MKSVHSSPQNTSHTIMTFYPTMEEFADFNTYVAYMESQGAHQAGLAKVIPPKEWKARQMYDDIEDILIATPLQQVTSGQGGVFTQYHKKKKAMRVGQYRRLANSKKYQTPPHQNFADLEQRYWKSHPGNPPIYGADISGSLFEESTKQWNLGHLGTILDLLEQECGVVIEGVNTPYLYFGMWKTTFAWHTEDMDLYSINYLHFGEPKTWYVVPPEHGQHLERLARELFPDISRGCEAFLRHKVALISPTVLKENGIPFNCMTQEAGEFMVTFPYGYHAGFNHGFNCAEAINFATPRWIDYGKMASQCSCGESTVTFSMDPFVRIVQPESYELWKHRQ
IMPase Li cell = IMPase inhibition in cells with lithium potentiation | CHO-M1 cells, IP1 TR-FRET (IP-One), carbachol + lithium | Potency, µM (series often up to 59.4 µM), inactives show top-dose activity, negative = IMPase inhibition, most hits filed as inhibitors | actives 0.35% (n = 210,000) | AID 1457;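 further: IP1 builds up when IMPase is blocked and the TR-FRET signal falls; plate controls were basal vehicle for no effect and high inhibitor control for full effect; nearly all actives have a fitted effect of over 50% in size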
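IP1 accumulation measured by competitive TR-FRET in lysed CHO-M1 cells after 30 min compound exposure at 37C, with a small lithium addition to potentiate weak responses. Hill-equation AC50 from ratio and donor-channel data.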
NPSR antagonist = blocks cAMP signaling of the human neuropeptide S receptor. CHO-NPSR cells, cAMP TR-FRET, antagonist mode. actives 1% (n = 220,000). Q6W5P4. Potency, µM (highest dose often 38.3 µM), for inactives: at the highest dose activity change, negative = inhibition, actives largely listed as inhibitors; further: on the % scale 0 is the no-effect control and ±100 the full control effect; nearly all actives have a fitted effect of over 50% in size
Target sequence (Q6W5P4 whole entry, looked up): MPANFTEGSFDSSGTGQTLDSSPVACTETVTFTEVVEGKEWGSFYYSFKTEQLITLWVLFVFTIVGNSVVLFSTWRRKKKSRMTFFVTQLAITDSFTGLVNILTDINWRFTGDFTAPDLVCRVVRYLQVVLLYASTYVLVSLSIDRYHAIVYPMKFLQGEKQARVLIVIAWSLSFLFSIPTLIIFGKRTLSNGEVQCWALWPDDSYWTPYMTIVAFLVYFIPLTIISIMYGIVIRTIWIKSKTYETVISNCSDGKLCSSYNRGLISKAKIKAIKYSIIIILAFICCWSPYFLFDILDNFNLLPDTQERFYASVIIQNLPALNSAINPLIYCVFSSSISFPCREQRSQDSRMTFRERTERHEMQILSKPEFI
KAT2A inh = GCN5L2 (KAT2A) acetyltransferase inhibition. actives 0.21% (n = 390,000). Potency, µM (series often up to 58.9 µM), for inactives: top-dose activity change, negative = inhibition, actives largely listed as inhibitors. GCN5L2 HAT assay, ThioGlo1 CoA-SH fluorescence. Q92830; further: on the % scale 0 is the no-effect control and ±100 the full control effect
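GCN5L2 (20nM final) in 50mM HEPES, 0.1mM EDTA pH 7.5, 0.01% Tween-20 was preincubated 15 min at room temperature with compound, then given ThioGlo1 (50uM), H3(1-25) peptide (75uM) and acetyl-CoA (70uM); CoA-thiol fluorescence (Ex340/Em540) was read at 0 and 20 min.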
Active calls of the source: *; ? = inconclusive; . = no result shown; [ ] = remark or other dose. The list is not random: actives were taken first. Their share in the collection is about 3.6%. Unless noted, the call rests on the fitted dose curve; in most records, active means well fitted curve in the direction sought with a large enough effect; inconclusive means small, poorly fitted or top-dose-only effect, or another doubt; inactive means no such curve, though single readings can be large; an effect the other way counts as inactive or inconclusive. Potency means the concentration at half of the fitted maximal effect.

SMILES	Sfp inh	Epigenetic reg	KDM4E inh	IMPase Li cell	NPSR antagonist	KAT2A inh
CC1CCN(CCCn2c(=S)[nH]c3c(sc4ccc([N+](=O)[O-])cc43)c2=O)CC1	56µM*	-2%	-15%	5%	10%	1%
Nc1nc2c(c(=O)[nH]1)N=C(CNc1ccc(C(=O)NC(CCC(=O)O)C(=O)O)cc1)CN2 (stereo unspecified)	-19%	-3%	?	15%	.	-7%
CC(=O)/C=C\C1[C@]2(C)CCCC(C)(C)C2CC[C@@]1(C)O (stereo partly specified)	10%	1%	-6%	-6%	.	-13%
CCc1cc2c(=O)c(-c3ccc4c(c3)OCCO4)coc2c(CN2CCCCC2C)c1O (stereo unspecified)	?	4%	?	8%	10µM*	-17%
Cc1cccc(CNc2cc(-c3ccoc3)ncn2)c1	14µM*	-1%	?	0%	.	-4%
CC(Nc1ccc(N2CCOCC2)cc1)C(=O)N1c2ccccc2CC1C (stereo unspecified)	10µM*	1%	-11%	.	21%	-8%
Cn1c(N)c(C(=O)NCc2ccccc2Cl)sc1=S	-29%	-1%	1%	18%[38.3 µM]	-1%[46.1 µM]	-25%
CC(=O)N1CCc2cc(S(=O)(=O)CCC(=O)N3CCN(c4ccccn4)CC3)ccc21	10%	-2%	6%	10%	1%[46.1 µM]	-4%
COc1ccc(NC(=O)CN(C)C(=O)c2cccc(S(=O)(=O)N3CCN(Cc4ccccc4)CC3)c2)cc1	50µM*	.	.	.	.	-33%
C/C(=N\NC(=O)c1ccccn1)c1ccc(C(=O)O)s1	13µM*	-8%	-1%	7%	6%	23%
Cc1cc(/C=N/Nc2ccc([N+](=O)[O-])cn2)c(C)n1-c1ccccc1	-23%	2%	6%	33%[38.3 µM]	-14%[46.1 µM]	0%
Cc1cccc(CCn2c(=O)c3ccccc3n(CC(=O)Nc3ccccc3F)c2=O)c1	.	5%	.	.	.	-3%
Cc1ccc(-c2nc3ncccc3o2)cc1NC(=O)COc1ccccc1	14%	10%	?	11µM*	-8%[46.1 µM]	0%
CC1(C)Cc2c(c(N3CCOCC3)nc3snc(N)c23)CO1	-2%	1%	?	9%[38.3 µM]	-9%[46.1 µM]	-2%
Cc1cc(O)c(/C=N/Nc2ccc(Cl)cc2)c(=O)o1	79µM*	-1%	-10%	39%[38.3 µM]	-24%[46.1 µM]	-14%
Cc1nc2ccccc2oc1=O	-3%	1%	5%	22%	.	.
CCc1ccc(OCC(=O)N(Cc2ccc(OC)cc2)C2CCS(=O)(=O)C2)cc1 (stereo unspecified)	.	3%	.	.	.	0%
NS(=O)(=O)c1ccc(Nc2ccc([N+](=O)[O-])c3nonc23)cc1	79µM*	1%	-11%	.	-35%	-21%
CCCCCC(CC(=O)O)C(=O)O (stereo unspecified)	12%	-1%	-1%	-3%	.	5%
CCCc1nn2c(=O)cc(COC(=O)c3cccc(NC(=O)COc4ccccc4C)c3)nc2s1	.	-2%	.	.	.	25%
COc1ccc(OC)c(C2=Nn3c(nnc3-c3cccc(OC)c3OC)SC2)c1	29%	.	.	.	.	.
O=C(Nc1ccccc1)c1ccc(NCCc2ccccc2)c([N+](=O)[O-])c1	-1%	13µM*	-8%	11%	-7%	71%
COc1ccc(/C=C/C2=CCN(Cc3ccc(OC)cc3)CC2)cc1	4%	0%	28µM*	-1%	-9%	-10%
COc1cc(OC)c(OC)cc1/C=N/NC(=S)NCCN1CCOCC1	-83%	3%	?	-5%	9%	-18%
O=C(O)CCc1ccc(-c2ccccc2)n1-c1cccc(C(=O)O)c1	71µM*	.	.	.	.	11%
SMILES	Sfp inh	Epigenetic reg	KDM4E inh	IMPase Li cell	NPSR antagonist	KAT2A inh
COc1ccc(-c2cnnc(CCCn3ccnc3-c3ccccc3)n2)cc1	9%	1%[10.1 µM]	.	.	.	.
NC1=NC(=O)/C(=C\c2ccco2)S1	35µM*	1%	22µM*	.	-6%	3%
Oc1ccc(-c2csc(Nc3ccccn3)n2)cc1O	45µM*	.	.	.	.	-7%
CN(CCCNC(=O)c1cc2c(Cl)nc3ccccc3c2s1)Cc1ccccc1	79µM*	-1%	-28%	10%	-20%	-3%
N#Cc1c(NC(=O)CCC(=O)O)ccc2ccccc12	.	.	.	10%	.	.
O=[N+]([O-])c1ccc(NNS(=O)(=O)c2cc(Cl)ccc2Cl)nc1	35µM*	.	.	.	.	-21%
CCSc1nnc2n1C(C)(C)Cc1ccccc1-2	1%	1%	-5%	3%[38.3 µM]	-12%[46.1 µM]	-1%
O=C(N/N=C/C(Br)=C\c1ccccc1)c1n[nH]c2c1CCC2	28µM*	0%	?	33%[38.3 µM]	?	-7%
CC(C)CCn1c(SCc2ccc(Cl)cc2)nc2c1c(=O)[nH]c(=O)n2C	45µM*	0%	-2%	-11%[38.3 µM]	-29%[46.1 µM]	3%
O=C1NC(=S)N/C1=C/c1cccc([N+](=O)[O-])c1	11%	-3%	-3%	-1%	-7%	-8%
COc1ccccc1NC(=O)CN1C(=O)C(c2ccc(F)cc2)=NC12CCCCC2	.	-1%	.	.	.	-10%
CC(=O)Nc1ccc2nc3c(=O)n(C)c(=O)n(C)c3nc2c1C	.	-2%	.	.	.	1%
CO/N=C(\C)CCN1CCCc2nc(C)c(C)cc21	10%	1%[10.1 µM]	.	.	.	.
Clc1ccc(N=c2ssnc2Cl)nc1	21%	-1%	-6%	20%	-1%	-1%
Cc1cc2c(c(=O)n1-c1ccccc1)C1O[C@](c3ccsc3)(Cc3ccccc31)O2	-6%	.	.	.	.	-5%[12.7 µM]
Cc1ccccc1/C=N/n1c(-c2ccccn2)n[nH]c1=S	35µM*	0%	-14%	.	13%	1%
COC(=O)NNC(=O)COc1ccc2ccccc2c1Br	-15%	-1%	-23%	?	-24%	0%
C#CCOc1c(Cl)cc(/C=C2/C(=O)ON=C2C)cc1OC	56µM*	.	.	.	.	0%
O=C(NC(=S)NC(=O)c1ccccc1F)c1ccccc1F	50µM*	0%	-4%	13%	11%	-1%
Cc1ccc(C(OCC(C)(C)C[N+](C)(C)C)c2ccccc2)cc1 (stereo unspecified)	45µM*	-3%	4%	23%	15%	-18%
COc1cc2c3nnc(-c4ccccc4)c-3cn(Cc3ccc(F)cc3)c2cc1OC	-18%	?	?	30%	?	-6%
COc1cc(C(=S)N2CCOCC2)cc(OC)c1OS(=O)(=O)c1ccc(C)cc1	56µM*	.	.	.	.	-1%
